In PubChem BioAssay (NCI) one finds growth inhibition data, which are given here for 38 compounds.

About 79,000 compounds went through this panel and 15% of them were active in at least one assay; those are over-represented in the sample as a whole. Unmarked numbers belong to inactive results. Active and inactive are the calls of the source. No stated cut-off is given here; in the data, active means growth inhibition above about 70%; inactive means the rest.

Experiment [1] is described as follows: NCI Yeast Anticancer Drug Screen. Data for the rad50 strain (AID 155).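 Further: 0% = growth of vehicle-only cultures of the same strain.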 The note with it: S. cerevisiae rad50 strain growth inhibition; at 50.0 µM; hits give high values. The gist of the method: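 Growth of the mutant yeast was measured after compound exposure and referenced to vehicle-treated cultures.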
Experiment [2] is described as follows: NCI Yeast Anticancer Drug Screen. Data for the mec2-1 strain (AID 157). The settings on record: S. cerevisiae mec2-1 strain, at 50.0 µM, hits give high values. The gist of the method:
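Yeast mec2-1 mutant treated with compound. Readout: growth inhibition vs vehicle controls.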

The nature of experiment [3]: NCI Yeast Anticancer Drug Screen. Data for the sgs1 mgt1 strain (AID 161).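 Further: 0% = growth of cultures given vehicle only.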 The note with it: S. cerevisiae sgs1 mgt1 strain, at 50.0 µM, hits give high values. The gist of the method:
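Genetically altered yeast, compound exposure, growth inhibition relative to vehicle.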

The nature of experiment [4]: NCI Yeast Anticancer Drug Screen. Data for the cln2 rad14 strain (AID 165).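 Further: 0% = growth equal to vehicle treated cultures.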 The note with it: S. cerevisiae cln2 rad14 strain, at 50.0 µM, hits give high values. The gist of the method: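 cln2 rad14 yeast strain; compound exposure; growth inhibition read vs vehicle controls.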
Experiment [5] is described as follows: NCI Yeast Anticancer Drug Screen. Data for the bub3 strain (AID 167). The note with it: S. cerevisiae bub3 mutant strain, at 50.0 µM, hits give high values. The gist of the method:
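Whole-cell yeast assay. The mutant strain was incubated with compounds, and growth inhibition was determined by comparison with vehicle-treated cells.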

A short description of experiment [6]: NCI Yeast Anticancer Drug Screen. Data for the mlh1 rad18 strain (AID 175). The settings on record: S. cerevisiae mlh1 rad18 strain growth inhibition; at 50.0 µM; hits give high values. The gist of the method: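 Yeast w/ defined DNA-repair lesions; compound exposure; growth vs vehicle controls → % inhibition.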

For the compound `Cc1c[n+]([O-])cc(C)c1N=Nc1ccc(N(C)C)cc1`, the growth inhibition was 2.55% in experiment [1]; -7.7% in experiment [2]; -7.95% in experiment [3]; 11.1% in experiment [4]; 11.9% in experiment [5]; 18.2% in experiment [6].
Turning to `O=C1NCC(c2ccccc2)(C2CC2)O1` (stereo not drawn), the growth inhibition in experiment [1] was 7.85%; in experiment [2], 6.65%; in experiment [3] it was -13.3%; in experiment [4] it was -44.6%; in experiment [5] it was 5.1%; in experiment [6] it was -27.1%.
In the case of `CSC1=N/C(=C\c2ccc(C)cc2)C(=O)N1`, the growth inhibition was -35.5% in experiment [1]; 0.3% in experiment [2]; 20.2% in experiment [3]; 0.85% in experiment [4]; -6.35% in experiment [5]; -10.5% in experiment [6].
For the compound `CSCCC(NC=O)C(=O)O` (stereo not drawn), the growth inhibition is -0.65% in experiment [1]; -5.35% in experiment [2]; 7.9% in experiment [3]; 1.05% in experiment [4]; 5.75% in experiment [5]; 3.8% in experiment [6].
For `C[CH2][Sn]([CH2]C)([O]C(=O)c1ccc2c(c1)OC(C)(C)O2)[O]C(=O)c1ccc2c(c1)OC(C)(C)O2`, the growth inhibition was 51.3% in experiment [1]; 52.1% in experiment [2]; 4.7% in experiment [3]; 41.4% in experiment [4]; 14% in experiment [5]; -2.7% in experiment [6].
Consider `SCCNCc1ccccn1`, for which the growth inhibition is -22.1% in experiment [1]; -36.1% in experiment [2]; -17.4% in experiment [3]; 14.3% in experiment [4]; -37.4% in experiment [5]; -3.65% in experiment [6].
As for `Cc1cc(OC(C)C)cc(C)c1C(=O)OCC(C)N1CCCC1` (stereo not drawn), the growth inhibition in experiment [1] was 11.8%; in experiment [2] it was -8.2%; in experiment [3], 19.9%; in experiment [4] it was 5.35%; in experiment [5] it was -4.9%; in experiment [6], 11.2%.
For the compound `Cc1cc(N)cc(C)n1`, the growth inhibition in experiment [1] is 22.9%; in experiment [2], 28.6%; in experiment [3] it was -14.8%; in experiment [4] it was 0.7%; in experiment [5], 11.7%; in experiment [6], 11.7%.
For the compound `COc1ccc(NC(=O)CCCC(=O)CC(=O)c2ccc(Cl)cc2)c(OC)c1`, the growth inhibition in experiment [1] is 32.6%; in experiment [2] it was 13.2%; in experiment [3], -0.95%; in experiment [4] it was -20%; in experiment [5] it was -1.95%; in experiment [6], 18.1%.
`Cc1ccc(C(=O)O)c(O)c1`: the growth inhibition in experiment [1] is 11.7%; in experiment [2] it was -1.7%; in experiment [3] it was -14.8%; in experiment [4], -13.9%; in experiment [5], -26%; in experiment [6], -2.5%.
As to `O=C(N/N=C/c1ccc(Br)cc1)N/N=C/c1ccc(Br)cc1`, the growth inhibition is -13.5% in experiment [1]; -15.7% in experiment [2]; -6.45% in experiment [3]; 11.4% in experiment [4]; -5.05% in experiment [5]; -12.8% in experiment [6].
In the case of `CCCN(CCC)C(=S)S`, the growth inhibition is 43.1% in experiment [1]; 7.95% in experiment [2]; 54.1% in experiment [3]; 32.7% in experiment [4]; 23.2% in experiment [5]; 14.4% in experiment [6].
For the compound `CC(=O)Oc1cc2c(cc1C(NC(N)=O)c1ccc3c(c1)OCO3)OCO2` (stereo not drawn), the growth inhibition is 1.95% in experiment [1]; 2.7% in experiment [2]; 1.55% in experiment [3]; -11.2% in experiment [4]; 16.4% in experiment [5]; 12.4% in experiment [6].
Regarding `COc1cc(Cl)ccc1NC(=O)Oc1ccc2ccccc2c1`, the growth inhibition in experiment [1] is 11.8%; in experiment [2], 14.2%; in experiment [3], 13%; in experiment [4] it was 9.2%; in experiment [5], 14.4%; in experiment [6], 9.4%.
`Cc1c(O)c2ccccc2n(C)c1=O`: the growth inhibition was -9.45% in experiment [1]; -12.4% in experiment [2]; -15.7% in experiment [3]; -6.1% in experiment [4]; 3.85% in experiment [5]; -6.8% in experiment [6].
`ONC1=Nc2cc(Cl)ccc2C(=S)N2CSCC12` (stereo not drawn): the growth inhibition in experiment [1] was 1.55%; in experiment [2], 18.6%; in experiment [3] it was -0.25%; in experiment [4], 0.45%; in experiment [5] it was -9.8%; in experiment [6] it was 18.8%.
`O=c1[nH]nc(S(=O)(=O)NC2CCCCC2)c(=O)[nH]1`: the growth inhibition was 12.6% in experiment [1]; -13.1% in experiment [2]; -7.3% in experiment [3]; -20.9% in experiment [4]; 2.65% in experiment [5]; 5.6% in experiment [6].
Regarding `COc1ccc(OC)c(NC(=O)Nc2cc(Cl)ccc2C)c1`, the growth inhibition in experiment [1] was 4.25%; in experiment [2], 0.65%; in experiment [3], -2.3%; in experiment [4], -6.1%; in experiment [5], 19.2%; in experiment [6], 4.8%.
Regarding `O=C(O)C1[N-]CCNC1C(=O)O.[O]=[V][OH]` (stereo not drawn), the growth inhibition is -10.7% in experiment [1]; -2.4% in experiment [2]; -4.6% in experiment [3]; -16.9% in experiment [4]; -2.25% in experiment [5]; -5.05% in experiment [6].
`OCC1OC(n2cc3ccccc3n2)C(O)C1O` (stereo not drawn): the growth inhibition in experiment [1] was 3.55%; in experiment [2] it was 4.85%; in experiment [3] it was -5.55%; in experiment [4], -3.8%; in experiment [5], 5.65%; in experiment [6] it was -8.45%.
As to `CC(C)(C)C1=CC(=O)OC1(Cl)C(C)(C)C` (stereo not drawn), the growth inhibition in experiment [1] was -0.65%; in experiment [2], 6.8%; in experiment [3], -1.05%; in experiment [4], 8.8%; in experiment [5], 13.8%; in experiment [6], -9.05%.
For `CC(=O)OCCc1nnnn1C`, the growth inhibition in experiment [1] was 4.9%; in experiment [2] it was -9.95%; in experiment [3], -14.6%; in experiment [4] it was -22.5%; in experiment [5] it was 2.45%; in experiment [6], 10.4%.
As to `COc1ccc(OC)c2c(=O)cc(C)oc12`, the growth inhibition in experiment [1] is -15.7%; in experiment [2], -7.8%; in experiment [3], -16.3%; in experiment [4], -3.4%; in experiment [5], -7.65%; in experiment [6] it was -10.4%.
`COc1ccc(OC)c(NC(=O)C2=C(C)NC(C)=C(C(=O)Nc3cc(OC)ccc3OC)C2c2cccc([N+](=O)[O-])c2)c1`: the growth inhibition in experiment [1] is 1.05%; in experiment [2], 8.65%; in experiment [3] it was 1.9%; in experiment [4], -9.3%; in experiment [5], 7.5%; in experiment [6], 4.25%.
In the case of `CC(=O)Oc1c(C)n(C(C)=O)c2cc(Cl)ccc12`, the growth inhibition in experiment [1] is 1.35%; in experiment [2], -5.55%; in experiment [3] it was 15.3%; in experiment [4], -45%; in experiment [5], 6.15%; in experiment [6], -8.3%.
Regarding `O=C(N=C1SCCS1)Nc1cccc(Cl)c1`, the growth inhibition in experiment [1] is 87% (active); in experiment [2], 5.7%; in experiment [3], 44%; in experiment [4], 11.3%; in experiment [5], 11.4%; in experiment [6] it was 37.2%.
On to `COC(=O)c1nc(N)nc(C(=O)OC)c1C(=O)c1ccc2ccccc2c1`, for which the growth inhibition in experiment [1] was -4.75%; in experiment [2] it was -13%; in experiment [3] it was 10.8%; in experiment [4] it was -2.8%; in experiment [5], 3.9%; in experiment [6], 9.4%.
On to `CN1CCC(c2ccccc2)(c2ccccc2)C(O)C1` (stereo not drawn), for which the growth inhibition in experiment [1] is 1.15%; in experiment [2], -0.45%; in experiment [3], 13.7%; in experiment [4], 4.35%; in experiment [5], 3.3%; in experiment [6], 4.7%.
For `Fc1ccc(C2=NOC3COC4C=CC=CC4OCC23)cc1` (stereo not drawn), the growth inhibition in experiment [1] is -29.2%; in experiment [2], -34.9%; in experiment [3] it was -22.9%; in experiment [4], -9.15%; in experiment [5], -45.1%; in experiment [6], -42.2%.
Regarding `CCOC(=O)CCc1c(C)c2c(OC(C)=O)cc(OC(C)=O)cc2oc1=O`, the growth inhibition was 31.6% in experiment [1]; 0.9% in experiment [2]; 17.4% in experiment [3]; 13.4% in experiment [4]; -1.05% in experiment [5]; 2.4% in experiment [6].
Turning to `CCCCCCCCCCCCCCCCCCNC(=O)Nc1ccc(OC)cc1OC`, the growth inhibition in experiment [1] was 15.4%; in experiment [2] it was 37%; in experiment [3], -0.3%; in experiment [4], 3%; in experiment [5], 2.8%; in experiment [6] it was 13.3%.
Regarding `CCOC(=O)C(NC(=O)c1ccccc1)(N1CCN(c2cc3c(cc2F)c(=O)c(C(=O)O)cn3CC)CC1)C(F)(F)F` (stereo not drawn), the growth inhibition is -29.4% in experiment [1]; -34.4% in experiment [2]; -3.3% in experiment [3]; -18.4% in experiment [4]; -14.2% in experiment [5]; -20.8% in experiment [6].
`O=C(O)c1cc(-c2c(Cl)cccc2Cl)nc2cc3ccccc3cc12`: the growth inhibition in experiment [1] was 26%; in experiment [2], 15.8%; in experiment [3], 28.9%; in experiment [4] it was 21.4%; in experiment [5] it was 36.4%; in experiment [6], 26.4%.
With `O=C(Nc1ccn(CCI)c(=O)n1)c1ccccc1`, the growth inhibition was -20.8% in experiment [1]; -37.4% in experiment [2]; 10.1% in experiment [3]; 14.4% in experiment [4]; 15.2% in experiment [5]; 26.1% in experiment [6].
Turning to `COc1ccc(-n2cnc3c(cnn3C3OC(CO)C(O)C3O)c2=O)cc1` (stereo not drawn), the growth inhibition in experiment [1] was 8.7%; in experiment [2], 2.95%; in experiment [3], 8.45%; in experiment [4], 23.3%; in experiment [5], -4.25%; in experiment [6], 3.3%.
For the compound `CCCCCN(CCCCC)C(=O)C(C)C`, the growth inhibition in experiment [1] was -4.45%; in experiment [2], 7.8%; in experiment [3] it was 4.6%; in experiment [4], -30.1%; in experiment [5] it was -2%; in experiment [6], 5.8%.
Regarding `Oc1cc(CN2CCOCC2)c(O)c(CN2CCOCC2)c1CN1CCOCC1`, the growth inhibition was 5.25% in experiment [1]; 7.45% in experiment [2]; 10.3% in experiment [3]; 27.4% in experiment [4]; -1.05% in experiment [5]; -3.3% in experiment [6].
With `CCn1nc(C(=O)O)c(=O)c2cc3c(cc21)OCO3`, the growth inhibition was 8.1% in experiment [1]; 7.2% in experiment [2]; -9.85% in experiment [3]; -15.7% in experiment [4]; -3.9% in experiment [5]; 7.4% in experiment [6].
